Among the data in PubChem BioAssay (NCATS) are Potency, outcome and activity change, negative = inhibition values, retold here.

Values without a mark were called inactive. Records with an inconclusive call do not appear. Activity calls are given as the source filed them. Calls come from the whole dose curve; as a rule, active = well fitted curve in the direction sought with a large enough effect; inconclusive = small, poorly fitted or top-dose-only effect, or another doubt; inactive = no such curve, though single readings can be large; an effect the other way counts as inactive or inconclusive.

Assay [1] in a line: Quantitative High-Throughput drug screen in 47 multiple myeloma cell lines against the NCATS MIPE library collection: FR4_PLB cell viability assay (AID 1918924; note: nearly all actives have a fitted effect of over 35% in size; note: potency is the fitted concentration of half-maximal effect). The method, boiled down: (§1)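 Approved and investigational drugs from MIPE 4.0 were added by pin tool to 500 cells per well. After 48 hours at 37C, ATP-based CellTiter-Glo luminescence indicated remaining viability.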
A short description of assay [2]: Quantitative High-Throughput drug screen in 47 multiple myeloma cell lines against the NCATS MIPE library collection: Delta47_JCRB cell viability assay (AID 1918925; note: nearly all actives have a fitted effect of over 45% in size; note: potency is the fitted concentration of half-maximal effect). The method, boiled down: (§2)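 CellTiter-Glo luminescence (ATP) after 48 h compound exposure, 37C/5% CO2; 500 cells/well; MIPE 4.0 approved/investigational drugs pinned in; DMSO = 100%, media only = 0% viability.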

A short description of assay [3]: Quantitative High-Throughput drug screen in 47 multiple myeloma cell lines against the NCATS MIPE library collection: EJM_DSMZ cell viability assay (AID 1918926; note: nearly all actives have a fitted effect of over 30% in size; note: potency is the fitted concentration of half-maximal effect). The method, boiled down:
as §2

The nature of assay [4]: Quantitative High-Throughput drug screen in 47 multiple myeloma cell lines against the NCATS MIPE library collection: AMO1_DSMZ cell viability assay (AID 1918927; note: nearly all actives have a fitted effect of over 30% in size; note: potency is the fitted concentration of half-maximal effect). The method, boiled down: as §2
Assay [5] is described as follows: Quantitative High-Throughput drug screen in 47 multiple myeloma cell lines against the NCATS MIPE library collection: ARP1_JJKsccF8 cell viability assay (AID 1918928; note: nearly all actives have a fitted effect of over 40% in size; note: potency is the fitted concentration of half-maximal effect). The gist of the method: (§3)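 Viability screen: myeloma cells (500/well) incubated 48 h at 37 °C, humidified 5% CO2, with pinned library compounds; CellTiter-Glo added, luminescence read; DMSO wells set 100%, medium-only wells 0%.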

Assay [6] is described as follows: Quantitative High-Throughput drug screen in 47 multiple myeloma cell lines against the NCATS MIPE library collection: ARD_JJKsccE7 cell viability assay (AID 1918929; note: potency is the fitted concentration of half-maximal effect). The method, boiled down: as §2
A short description of assay [7]: Quantitative High-Throughput drug screen in 47 multiple myeloma cell lines against the NCATS MIPE library collection: Karpas620_DSMZ cell viability assay (AID 1918959). Note: nearly all actives have a fitted effect of over 30% in size. Note: potency is the fitted concentration of half-maximal effect. The method, boiled down:
as §1

Assay [8] in a line: Quantitative High-Throughput drug screen in 47 multiple myeloma cell lines against the NCATS MIPE library collection: KMM1_JCRB cell viability assay (AID 1918960). Note: nearly all actives have a fitted effect of over 30% in size. Note: potency is the fitted concentration of half-maximal effect. The method, boiled down: as §3
The target in assay [9] is Phospholipid hydroperoxide glutathione peroxidase GPX4 (Homo sapiens) (UniProt P36969). Nature of the assay: Primary qHTS Assay for Inhibitors of Recombinant Selenoprotein Glutathione Peroxidase 4 (GPX4) (AID 1845192). For activity change, negative = inhibition: series mostly up to about 50 µM; % is set by controls: 0 for no effect and ±100 for the full control effect. Note: nearly all actives have a fitted effect of over 65% in size. The method, boiled down: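 NADPH consumption followed by fluorescence at 340/450 nm, t=0 and after 15 min at room temperature. Reaction started with cumene hydroperoxide (0.5 mM final) after 30 min compound–GPX4 preincubation; final 200 nM GPX4, 100 nM GR, 1 mM GSH, 0.5 mM NADPH.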
(Quantitative high-throughput screening tests each substance at several concentrations.)

The target in assay [10] is Luciferin 4-monooxygenase (Photinus pyralis) (UniProt P08659). In words: Primary firefly luciferase (FLuc) qHTS assay for identification of artifact compounds. (AID 1845220).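 For activity change, negative = inhibition: series mostly up to about 54 µM; plate controls were DMSO vehicle for no effect and no enzyme for full effect.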 Note: nearly all actives have a fitted effect of over 60% in size. The method, boiled down:
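Compounds sat 15 min at room temperature with 10 uM luciferin and 10 uM ATP (pH 7.6 Tris acetate). Firefly luciferase (10 nM final) was then added, and luminescence was read 5 min later. Data normalized to no-enzyme and DMSO controls were Hill-fitted.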

Assay [11] in a line: Primary fluorescence-based thiol-reactive (MSTI) qHTS assay for identification of artifact compounds. (AID 1845221). Note: nearly all actives have a fitted effect of over 65% in size. Note: potency is the fitted concentration of half-maximal effect. The method, boiled down:
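A multi-concentration qHTS design tested compounds against 4 uM MSTI, pH 7.4 phosphate-buffered saline. Plates were protected from light for 1 h at room temperature before imaging fluorescence.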

In assay [12] the test system is Nanoluciferase (engineered Oplophorus gracilirostris luciferase). Nature of the assay: Primary Nanoluciferase (NLuc) qHTS assay for identification of artifact compounds. (AID 1845222).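 Note: series mostly up to about 54 µM; 0% = DMSO and -100% = no enzyme.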 The gist of the method:
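Luminescence from secreted NLuc (filtered, 1:55-diluted S16 cell medium) read 5 min after Nano-Glo substrate; compounds preincubated 15 min, RT. Hill fits of inhibition normalized to DMSO and no-enzyme.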

A short description of assay [13]: Primary redox qHTS assay for identification of artifact compounds. (AID 1845223). The method, boiled down:
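Redox-cycling detection via DTT (250 uM final) oxidation coupled to Amplex Red (25 uM)/HRP (250 mU/mL) in HBSS. 15 min preincubation plus 30 min after DTT, room temperature. Ex/Em 525/598 nm; 4-parameter Hill fit against DMSO and 10 uM DA3003.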

Chain of Phospholipid hydroperoxide glutathione peroxidase GPX4 (Homo sapiens) (P36969 whole entry, looked up): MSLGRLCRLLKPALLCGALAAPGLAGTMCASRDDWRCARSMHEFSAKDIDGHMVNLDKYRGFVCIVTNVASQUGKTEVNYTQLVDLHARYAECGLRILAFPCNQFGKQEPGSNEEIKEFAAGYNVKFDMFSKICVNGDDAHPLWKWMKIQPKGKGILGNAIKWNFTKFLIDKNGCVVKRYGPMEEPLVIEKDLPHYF

Regarding `C[C@H](NCc1ccc2c(c1)nc(NC(=O)c1ccc(-c3cn[nH]c3)s1)n2CCc1ccccc1)C(C)(C)C`, the Potency is 1050 nM (active) in assay [1]; 662 nM (active) in assay [2]; 1050 nM (active) in assay [3]; 662 nM (active) in assay [4]; 1320 nM (active) in assay [5]; 526 nM (active) in assay [6]. Further, the values for the Potency in assay [7] and in assay [8] were 743 nM (active) and 833 nM (active), respectively.

As to `CNC(=O)c1cccc(-c2ccc3c(N4CCOC[C@H]4C)nc(N4CCOC[C@H]4C)nc3n2)c1`, the Potency is 66.2 nM (active) in [1]; 29.6 nM (active) in assay [2]; 1660 nM (active) in [3]; 83.3 nM (active) in assay [4]; 18.7 nM (active) in [5]; 1180 nM (active) in assay [6].

For the compound `COC1=C(OC)C(=O)C(CC=C(C)CCC=C(C)CCC=C(C)CCC=C(C)CCC=C(C)CCC=C(C)CCC=C(C)CCC=C(C)CCC=C(C)CCC=C(C)C)=C(C)C1=O`, the outcome in [9] was “inactive [at 4.52 µM]”. For the same compound, the Potency result in [1], in assay [3], in assay [4], in [5], in assay [6] and in assay [7] was “inactive” each time. Also, in [8], the Potency entry is “inactive”.

Take `C[C@@]12C(=O)OC(=O)[C@@]1(C)C1CCC2O1`: the Potency in assay [1] was 1480 nM (active); in [2], 935 nM (active); in [3], 2640 nM (active); in assay [4], 1320 nM (active); in [5], 833 nM (active); in assay [6], 1660 nM (active). Also, the Potency is 2960 nM (active) in assay [7] and 743 nM (active) in assay [8].

For `C=CC(=O)Nc1cc(NC(=O)c2ccc(C)c(NC(=O)c3ccno3)c2)cc(C(F)(F)F)c1`, the Potency in assay [1] was 26400 nM (active); in assay [2], 9350 nM (active); in assay [3], 16600 nM (active); in assay [4] it was 5260 nM (active); in assay [5], 16600 nM (active); in [6], 5900 nM (active). Besides, the Potency was 8330 nM (active) in assay [7] and 5900 nM (active) in assay [8].

As to `CC(C)(N)c1ccc(-c2nc3ccccc3nc2-c2ccccc2)cc1`, the Potency entry in assay [10], in [11] and in assay [13] was “inactive” each time. In addition, in assay [12], the compound was called inactive. Also, the Potency in [3] is 23500 nM (active); in assay [4], 14800 nM (active); in assay [6], 14800 nM (active); in assay [7], 10500 nM (active); in [8], 18700 nM (active).

Turning to `CN[C@H]1[C@@H](O)[C@@H]2O[C@@H]3O[C@H](C)CC(=O)[C@]3(O)O[C@@H]2[C@@H](NC)[C@H]1O`, the Potency is 1660 nM (active) in [1]; 1180 nM (active) in assay [2]; 166 nM (active) in [3]; 418 nM (active) in assay [4]; 1320 nM (active) in assay [5]; 469 nM (active) in assay [6]. In assay [7], the Potency is 743 nM (active).

In the case of `CCN(CC)CCCCNc1ncc2c(n1)N(C)C(=O)N(c1c(Cl)c(OC)cc(OC)c1Cl)C2`, the Potency result in assay [9], in assay [4], in assay [7] and in assay [8] was “inactive” throughout. The Potency in [3] is 18700 nM (active).

Turning to `Nc1cccc2c1C(=O)N(C1CCC(=O)NC1=O)C2=O` (stereo unspecified), the Potency entry in assay [9] and in [8] was “inactive” in each case. For the same compound, the Potency in [2] is 3.7 nM (active); in [7], 20.9 nM (active).

For the compound `CCCCCCCCCCCCCCCC(=O)OC[C@@H](NC(=O)C(Cl)Cl)[C@H](O)c1ccc([N+](=O)[O-])cc1`, the Potency entry in [9], in [3], in [4], in [5], in assay [6] and in assay [7] was “inactive” in each case.

`CC(C)(O)[C@H]1CC[C@@](C)([C@H]2[C@@H](O)C[C@@]3(C)[C@@H]4C[C@H](O[C@@H]5O[C@H](CO)[C@@H](O)[C@H](O)[C@@H]5O)[C@H]5C(C)(C)[C@@H](O[C@@H]6OC[C@@H](O)[C@H](O)[C@@H]6O)CC[C@@]56C[C@@]46CC[C@]23C)O1`: the Potency entry in assay [1], in [2], in assay [3], in [4], in [5] and in assay [6] was “inactive” in each case. Also, the Potency result in assay [7] was “inactive”.

As for `O=C(Nc1cccc(Nc2ncc(Br)c(NCCc3cnc[nH]3)n2)c1)N1CCCC1`, the Potency result in assay [9], in [4], in assay [7] and in assay [8] was “inactive” in each case. Besides, the Potency in assay [2] is 4180 nM (active); in assay [3], 16600 nM (active); in assay [5] it was 18700 nM (active).

For `CC(=O)NCC(=O)N1[C@H]2CC[C@H]1c1cc(Nc3ncc(C(F)(F)F)c(NC4CCC4)n3)ccc12`, the Potency in assay [1] was 9350 nM (active); in assay [2], 662 nM (active); in assay [3] it was 7430 nM (active); in [4] it was 235 nM (active); in assay [5] it was 4690 nM (active); in assay [6] it was 1660 nM (active). The Potency in assay [7] is 1320 nM (active).

With `COc1ccc(S(=O)(=O)Nc2cccnc2Nc2ccc(O)cc2)cc1`, the Potency entry in assay [10] and in assay [13] was “inactive” in each case. Moreover, the Potency in assay [11] is 4230 nM (active); in assay [1], 26.4 nM (active); in assay [3] it was 296 nM (active); in [5], 59 nM (active). Also, the result in assay [12] was inactive.

For `Nc1nc(N)c2nc(-c3cccc(O)c3)c(-c3cccc(O)c3)nc2n1`, the Potency in [1] is 10500 nM (active); in [2], 5900 nM (active); in assay [3], 18700 nM (active); in assay [4] it was 7430 nM (active); in [5], 20900 nM (active); in assay [6] it was 8330 nM (active). For the same compound, the Potency in [7] is 11800 nM (active); in [8], 3720 nM (active).

In the case of `CCOC(=O)[C@H](CCc1ccccc1)N[C@@H](C)C(=O)N1[C@@H](C(=O)O)C[C@H]2CCC[C@@H]21`, the Potency was 18700 nM (active) in assay [1]; 8330 nM (active) in assay [2]; 20900 nM (active) in assay [3]; 7430 nM (active) in [4]; 20900 nM (active) in assay [5]; 9350 nM (active) in assay [6]. Besides, the Potency in assay [7] is 8330 nM (active); in assay [8] it was 7430 nM (active).

As for `NC[C@H]1O[C@H](O[C@H]2[C@@H](O)[C@@H](O[C@H]3O[C@H](CO)[C@@H](O)[C@H](N)[C@@H]3O)[C@H](N)C[C@@H]2N)[C@H](N)C[C@H]1O`, the activity change, negative = inhibition in assay [9] was -9.51% [at 9.73 µM]. For the same compound, the Potency result in [1], in assay [3], in assay [4], in assay [5], in assay [6] and in [7] was “inactive” throughout. For the same compound, the Potency entry in assay [8] was “inactive”.

Regarding `O=C(O)C(=O)Nc1cccc(C2=NN=N[N]2)c1`, the Potency result in assay [1], in assay [2], in assay [3], in assay [4], in [5] and in assay [6] was “inactive” in each case. The Potency result in assay [7] and in assay [8] was “inactive” each time.

For the compound `CC(C=CC(=O)NO)=C[C@@H](C)C(=O)c1ccc(N(C)C)cc1`, the Potency in assay [1] was 332 nM (active); in assay [2] it was 235 nM (active); in assay [3], 469 nM (active); in assay [4] it was 235 nM (active); in [5] it was 209 nM (active); in [6], 264 nM (active). Further, the Potency in assay [7] is 418 nM (active).
